IL1B secr inh: blocks inflammasome-driven IL-1 beta release | THP-1 LPS/ATP IL-1B secretion, AlphaLISA, 16 h; stronger effect = lower value | activity change, % at 57.5 µM | 4.7% of 360,000 active | AID 743279; in the data active = activity change below about -50%; inconclusive = mostly about -30% to -49%; note: % is set by controls: 0 for no effect and ±100 for the full control effect
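THP-1 cells pretreated 1 hr with compounds (up to 57.5 uM final), then stimulated with LPS (250 ng/mL final) plus ATP (1.25 mM final); secreted IL-1B measured by AlphaLISA after 16 hr, decreased signal indicating inhibition.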
D3 antag: D3 dopamine receptor (human) antagonism | P35462 | D3R cells, DiscoveRx beta-arrestin luminescence, antagonist mode; stronger effect = lower value | max response, negative = inhibition, % | 2.5% of 360,000 active; in the data active = max response below about -50%; inconclusive = no clear call, values can overlap the other calls; note: % is set by controls: 0 for no effect and ±100 for the full control effect
Target sequence (P35462 whole entry, looked up): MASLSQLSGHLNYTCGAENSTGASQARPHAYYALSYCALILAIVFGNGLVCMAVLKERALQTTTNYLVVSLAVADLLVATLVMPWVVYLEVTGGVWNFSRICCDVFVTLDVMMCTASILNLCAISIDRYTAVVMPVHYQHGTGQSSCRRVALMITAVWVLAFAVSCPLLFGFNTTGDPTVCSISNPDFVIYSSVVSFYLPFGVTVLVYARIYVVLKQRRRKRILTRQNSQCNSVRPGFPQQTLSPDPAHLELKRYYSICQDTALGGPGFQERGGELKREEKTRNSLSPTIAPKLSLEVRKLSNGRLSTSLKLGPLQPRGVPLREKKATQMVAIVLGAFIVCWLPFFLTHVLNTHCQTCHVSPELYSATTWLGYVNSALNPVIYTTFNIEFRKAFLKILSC
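Cells plated overnight at 1500 cells/well, then exposed to library compounds with dopamine controls for 90 minutes at 37 degrees C. DiscoveRx reagent added for 30–60 minutes at room temperature; luminescence read, quantitative HTS format.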
ATXN2 expr inh: inhibitors of ATXN2 expression. HEK-293 ATXN2-luciferase reporter, luminescence, 24 h. Potency, µM (highest dose often 57 µM), inactives show top-dose activity change, negative = inhibition, most hits filed as inhibitors. AID 1745845. 0.72% of 360,000 active; note: potency is the fitted concentration of half-maximal effect; % is set by controls: 0 for no effect and ±100 for the full control effect; nearly all actives have a fitted effect of over 55% in size
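ATXN2-luciferase reporter cells (luciferase flanked by upstream and downstream ATXN2 gene portions) were treated 24 h at 37 °C with compounds at up to 57 uM. SteadyGlo luminescence gave expression; GF-AFC fluorescence gave viability.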
D3 ag: agonists of human D3 dopamine receptor | AID 652048 | P35462 | max activation, % | 0.58% of 410,000 active | D3R DiscoveRx beta-arrestin cells, luminescence, 90 min; in the data active = max activation above about 30%; note: 0% is about no effect
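Agonist-mode cell screen: cells plated at 1500/well and incubated overnight at 37 °C, then exposed to library compounds for 90 min at 37 °C. Detection reagent was added for 30–60 min at room temperature, and luminescence was read.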
ATXN viability: reduces viability in counter-screen for ATXN expression inhibitors; 0.49% of 400,000 active; Potency, µM (top dose mostly 56.7 µM), actives largely listed as cytotoxic; S2 cells (HEK-293 line with an ATXN2-luciferase reporter) viability, CellTiter-Fluor protease fluorescence, 24 h; note: potency is the fitted concentration of half-maximal effect; nearly all actives have a fitted effect of over 40% in size
a7 integrin act: integrin-mediated muscular dystrophy alleviation activation; alpha7betagal myoblasts, beta-gal FDG fluorescence, 48 h; Potency, µM (series often up to 38.3 µM), for inactives: at the top dose activation, usual class: activators; 0.064% of 350,000 active;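 note: potency is the fitted concentration of half-maximal effect; 100% = response of the positive control SU9516; nearly all actives have a fitted effect of over 60% in size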
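alpha7betagal+/- myoblasts (passage 13, 250/well) treated 48 h at 37C with compounds at 1:260 dilution of DMSO stock. Lysed, then beta-galactosidase activity read as FDG fluorescence (ex 480/em 540) after 30 min, with pre-read for autofluorescence.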
The depositor's hits bear a star. A selection: hits, their analogues and other compounds. The true share with any hit is near 7%. Unless noted, calls come from the whole dose curve; as a rule, active = well fitted curve in the direction sought with a large enough effect; inconclusive = small, poorly fitted or top-dose-only effect, or another doubt; inactive = no such curve, though single readings can be large; an effect the other way counts as inactive or inconclusive.

For CCCCC(=O)NC1(C(F)(F)F)C(=O)Nc2c1c(=O)[nH]c(=O)n2-c1ccc(F)cc1 (stereo not drawn) the results were ATXN2 expr inh 3%, D3 ag -3 and ATXN viability inactive.
Screening COc1ccc(-c2csc(Nc3ccc(S(N)(=O)=O)cc3)n2)cc1 returned IL1B secr inh inconclusive, D3 antag -18, D3 ag 2 and a7 integrin act inconclusive.
`CCOc1ccc2cc(C3CC(c4ccco4)=NN3S(C)(=O)=O)c(Cl)nc2c1` (stereo not drawn) gave IL1B secr inh -60*, D3 antag -1, ATXN2 expr inh -9%, D3 ag -5, ATXN viability inactive and a7 integrin act -14%.
For O=S(=O)(Nc1cccc(-c2ccc(N3CCCC3)nn2)c1)c1cc(F)ccc1F the results were ATXN2 expr inh 7%, D3 ag 4 and ATXN viability inactive.
Screening N#Cc1ccccc1Cn1c(=O)n(-c2ccccc2)c(=O)c2c3c(sc21)CCC3 returned ATXN2 expr inh 2%, D3 ag -2 and ATXN viability inactive.
Cn1cc(S(=O)(=O)NCc2ccc(Cl)cc2)c(=O)n(C)c1=O was read as IL1B secr inh -2, D3 antag 3, ATXN2 expr inh 2%, D3 ag -19, ATXN viability inactive and a7 integrin act 6%.
COc1ccc(CCNC(=O)Cn2nc(-c3ccc(Cl)cc3)ccc2=O)cc1OC was read as D3 ag -3.
`Cc1ccc(N2C(=O)C(c3c(C)[nH]n(-c4ccccc4)c3=O)(C(F)(F)F)C3=C2CC(C)(C)CC3=O)cc1` (stereo not drawn) gave IL1B secr inh 42, D3 antag -75*, ATXN2 expr inh 7%, D3 ag 3, ATXN viability inactive and a7 integrin act 10%.
Screening CN1CCN(c2ccccc2NC(=O)c2c(F)cccc2F)CC1 returned IL1B secr inh 1, D3 antag 1, ATXN2 expr inh -4%, D3 ag 3, ATXN viability inactive and a7 integrin act 6%.
Screening CCOP(=O)(OCC)c1nc(/C=C/c2ccccc2)oc1NCc1ccccc1 returned IL1B secr inh -75*, D3 antag 25, ATXN2 expr inh 23%, D3 ag -3, ATXN viability inactive and a7 integrin act -7%.
`C(=C\c1ccccn1)/c1ccccn1` gave IL1B secr inh -6, D3 antag 7, ATXN2 expr inh 8%, D3 ag 7, ATXN viability inactive and a7 integrin act 14%.
`O=C(c1cccc(C(F)(F)F)c1)C1CCCN(Cc2ccc(OCCO)cc2)C1` (stereo not drawn) gave IL1B secr inh -52*, D3 antag -19, ATXN2 expr inh -21%, D3 ag -13, ATXN viability inactive and a7 integrin act -13%.
For CCc1cccc2c(C(=O)C(NCCOC)c3ccccc3)c[nH]c12 (stereo not drawn) the results were IL1B secr inh -23, D3 antag -10, ATXN2 expr inh -2%, D3 ag -2, ATXN viability inactive and a7 integrin act -27%.
COc1ccc(N(CC(=O)N2CCN(c3cccc(C)c3)C(C)C2)S(=O)(=O)c2c(C)n[nH]c2C)cc1 (stereo not drawn) was read as IL1B secr inh -61*, D3 antag -8, ATXN2 expr inh -22%, D3 ag -4, ATXN viability inactive and a7 integrin act 11%.
Cc1ccc(/C=N/NC(=O)c2nnn(-c3nonc3N)c2C)o1 was read as IL1B secr inh -27, D3 antag 2, ATXN2 expr inh 0%, D3 ag 5, ATXN viability inactive and a7 integrin act -7%.
CO/N=C\c1cc(C(=O)c2ccc(Cl)cc2Cl)cn1C was read as IL1B secr inh -62*, D3 antag -11, ATXN2 expr inh -15%, D3 ag -3, ATXN viability inactive and a7 integrin act inconclusive.
`COc1ccccc1OCC(=O)N1CCN(c2ccccc2OC)CC1` gave IL1B secr inh 17, D3 antag 7, ATXN2 expr inh -4%, D3 ag -1, ATXN viability inactive and a7 integrin act 17%.
O=C(CC1NCCNC1=O)Nc1cccc([N+](=O)[O-])c1 (stereo not drawn) was read as IL1B secr inh 9, D3 antag inconclusive, ATXN2 expr inh -4%, D3 ag 1, ATXN viability inactive and a7 integrin act 12%.
Cc1ccc(CSCCNS(=O)(=O)c2ccc([N+](=O)[O-])cc2)cc1 was read as IL1B secr inh -61*, D3 antag 1, ATXN2 expr inh -16%, D3 ag 4, ATXN viability inactive and a7 integrin act 3%.
Screening S=C(NCc1ccc(Cl)cc1)NC1CCN(Cc2ccccc2)CC1 returned IL1B secr inh -92*, D3 antag -66*, ATXN2 expr inh inconclusive, D3 ag -16, ATXN viability inactive and a7 integrin act -52%.
`CC(CN1CCN(c2ccccc2)CC1)c1ccccc1` (stereo not drawn) gave IL1B secr inh 5, D3 antag -64*, ATXN2 expr inh -5%, D3 ag -29, ATXN viability inactive and a7 integrin act 1%.
Screening CSc1ccc(Cn2c(C)c(C(=O)NCc3cccc(C)c3)sc2=O)cc1 returned IL1B secr inh -65*, D3 antag 0, ATXN2 expr inh 1%, D3 ag -1 and ATXN viability inactive.
Screening CC(=NNC1=NCCN1)c1cn(C2=NCCN2)nc1C returned IL1B secr inh -10, D3 antag -50*, ATXN2 expr inh -3%, D3 ag -5 and ATXN viability inactive.
Cc1cc(NC(=O)Nc2ccc(Cl)cc2)no1 was read as IL1B secr inh 0, D3 antag 19, ATXN2 expr inh 28%, D3 ag 3, ATXN viability inactive and a7 integrin act 35%.
Screening CCCOc1ccc(NC(=O)CC2C(=O)N(c3ccc(F)cc3)C(=O)N2CC(C)C)cc1 (stereo not drawn) returned D3 ag 62*.
For O=C(COC(=O)c1ccc(Cl)nc1)Nc1ccc2c(c1)OCO2 the results were IL1B secr inh 6, D3 antag -1, ATXN2 expr inh 5%, D3 ag -6, ATXN viability inactive and a7 integrin act 22%.
